We go through 40 compounds from PubChem BioAssay (NCI).

About 83,000 compounds went through this panel and 20% of them were active in at least one assay; those are over-represented in the sample as a whole.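 Assay: single dose, 48 h. Readout: percent growth (0 = no net growth; negative = cell death). Active: <10.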 Calls of active or inactive are those of the source.

The test system of the assay is OVCAR-4 ovarian. Put plainly: NCI-60 one-dose screen, 48 h (100 = growth as untreated, 0 = no growth, -100 = all killed). The settings on record: 10 µM unless noted. How it is done:
Growth inhibition of the OVCAR-4 human tumor cell line is measured as a screen for anti-cancer activity. Cells are grown in 96 well plates and exposed to the test compound for 48 hours. Compounds are tested at a single concentration, which is 10^-5 M for most compounds. The reported endpoint is percent growth (GI% or GIPRCNT), where numbers from 0 - 100% represent growth inhibition, and numbers from -100% - 0 represent cell death. For example, a value of 40 represents 60% growth inhibition. A value of 0 means no net growth occurred over the course of the experiment. A value of -40 indicates 40% of cells at the beginning of the experiment died by the end of the experiment. A value of -100 means all cells are dead at the end of the experiment.
NCI-60 Human Tumor Cell Lines Screen was performed using the standard one-dose NCI protocol, which is described in more detail at https://dtp.cancer.gov/discovery_development/nci-60/default.htm.
Compounds with GIPRCNT values below 10 were considered active. Activity score was based on GIPRCNT using the following formula: […]
Score is 0 for GIPRCNT values of 100 or above, 50 for GIPRCNT values of 0, and 100 for GIPRCNT values of -100.
Turning to `N#Cc1nc(-c2ccccc2)oc1N1CCC(C2(C(F)(F)F)N=N2)CC1`, the growth was 96.4% (inactive).

For `CC(C)(C)Nc1nc2c(OCCc3ccccc3)cccn2c1-c1ccc([N+](=O)[O-])cc1`, the growth is 42.3% (inactive).

Consider `C#Cc1nc(/C=C/C(=O)NO)cs1`, for which the growth was -24.9% (active).

In the case of `O=C(COc1ccc(/C=C2\C(=O)Nc3ccc(Cl)cc32)cc1)Nc1ccc(Cl)cc1`, the growth is 59.2% (inactive).

As for `CN1CCN(c2ccc(Nc3nc(NCCCNS(=O)(=O)c4cccc(F)c4)c4sccc4n3)cc2)CC1`, the growth was 18.3% (inactive).

`CC(C)Sc1nc(-c2ccccc2)c(C#N)c(N2CCOCC2)n1`: the growth was 2.36% (active).

As for `O=c1oc2ccc(-c3ccc(F)cc3F)cc2c(=O)n1-c1ccc(Br)cc1F`, the growth was 78.7% (inactive).

With `COc1ccc(-c2c(C(N)=O)c(N)n(Cc3nc4ccccc4[nH]3)c(=O)c2C#N)c(OC)c1`, the growth was 108% (inactive).

`Cc1ccc(N2CCN(C3=C(Cl)C(=O)c4ncccc4C3=O)CC2)cc1`: the growth was 48.3% (inactive).

As to `O=C(CSc1nnc(-c2ccc(Cl)cc2)n1-c1ccccc1)Nc1ccccc1Cl`, the growth was 8.39% (active).

As for `Clc1ccc2c(N/N=C/c3c[nH]c4ccccc34)ccnc2c1`, the growth was -61.2% (active).

For `O=C1Nc2ccccc2/C1=C/c1ccc(OCC(=O)c2ccccc2)cc1`, the growth is 96.5% (inactive).

With `COc1cccc2c1C=CC1(O2)Oc2cccc(OC)c2C=C1C` (stereo not given), the growth is 85.3% (inactive).

Take `CCc1cc(OC(=O)N2CCC(N3CCCCC3)CC2)ccc1Nc1cc(-c2ccc(-n3cccn3)cc2)[nH]n1`: the growth was 85.3% (inactive).

As to `C#C[C@]1(O)CC[C@H]2[C@@H]3CC=C4c5sc(Nc6ccc(C)cn6)nc5CC[C@]4(C)[C@H]3CC[C@@]21C`, the growth is 42.8% (inactive).

As for `COc1ccc(Cn2cc(C#N)c(N)c2C(C)=O)cc1`, the growth is 92.9% (inactive).

On to `O=C(Nc1ccc(Cl)c(C(F)(F)F)c1)Nc1ccc2oc(=O)ccc2c1`, for which the growth was 43.3% (inactive).

As for `CCCN1C=C/C(=C\C(=O)n2ccc3ccccc32)c2ccccc21`, the growth was 49.9% (inactive).

In the case of `CC/C(=C(/c1ccc(Cl)cc1)c1ccc(OCCN)cc1)c1ccccc1`, the growth was 99.3% (inactive).

`O=C1Nc2ccccc2/C1=N\c1nnc(-c2ccccc2)o1`: the growth was 98.7% (inactive).

Take `O=C1C(N2CCN(c3ccccc3)CC2)=C(Cl)C(=O)c2ncccc21`: the growth was 66% (inactive).

With `CCOC(=O)c1ccc(NC2=C(Cl)C(=O)c3nc(C)ccc3C2=O)cc1`, the growth is -62.7% (active).

For the compound `CSc1ccc(C(=NNS(=O)(=O)c2ccc(C)cc2)c2ccc(Cl)cc2)cc1`, the growth is 102% (inactive).

With `CCCCCN1C(=O)/C(=c2\sc3n(c2=O)C2C(NN=3)N(CC)C(=O)N2CC)c2cccc(C)c21` (stereo not given), the growth was 52.1% (inactive).

As to `CN1CCN(c2ccc(Nc3nc(NCCNS(=O)(=O)c4ccc(Cl)cc4)c4sccc4n3)cc2)CC1`, the growth is 84% (inactive).

As for `Cc1ccc(/C=N/Nc2nc(Nc3ccccc3)nc(Nc3ccc(S(N)(=O)=O)cc3)n2)cc1`, the growth was 69.6% (inactive).

For `C=C(C)[C@@H]1CC[C@]2(COCCCNCCCN)CC[C@]3(C)[C@H](CC[C@@H]4[C@@]5(C)CC[C@H](O)C(C)(C)[C@@H]5CC[C@]43C)[C@@H]12`, the growth was -68.5% (active).

Consider `COc1ccc(C(=O)c2c(N)c(C#N)cn2-c2ccc(Cl)cc2Cl)cc1`, for which the growth was 103% (inactive).

With `O=C(CSc1nnc(-c2cccs2)n1-c1ccccc1)Nc1ccccc1`, the growth is 56.3% (inactive).

Take `C=C1CCc2nc(SCC(=O)O)ccc2N1`: the growth was 104% (inactive).

On to `N#Cc1c(-c2ccc(Br)cc2)cc(-c2c[nH]c3ccccc23)nc1N`, for which the growth is 74.7% (inactive).

For the compound `Fc1ccc(-c2cn3c(-c4c[nH]c5ccc(Br)cc45)csc3n2)cc1`, the growth was 34.3% (inactive).

For `CC1(C)CC[C@]2(C(=O)O)CC[C@]3(C)C(=CC[C@@H]4[C@@]5(C)CC[C@H](NOCCCN)C(C)(C)[C@@H]5CC[C@]43C)[C@@H]2C1`, the growth was 95.2% (inactive).

As to `COc1ccc2[nH]cc(-c3nn4cc(-c5ccncc5)nc4s3)c2c1`, the growth was 71.1% (inactive).

Take `CC(=O)OC[C@@]12Oc3c(cccc3-c3ccc(O)c4c3O[C@]3(COC(C)=O)C(=C4O)C(=O)C[C@H](C)[C@@H]3OC(C)=O)C(O)=C1C(=O)C[C@H](C)[C@@H]2OC(C)=O`: the growth is 5.47% (active).

With `Cc1c(C(=O)/C=C/c2ccc(Cl)cc2)nnn1-c1ccc2oc(=O)ccc2c1`, the growth is 105% (inactive).

For `CCOC(=O)c1c(N)c(C#N)cn1Cc1ccc(Cl)cc1Cl`, the growth is 79.3% (inactive).

For `Cc1ccc(OCc2occc2C(=O)N2CCOCC2)cc1`, the growth was 103% (inactive).

As for `Cc1ccc(NC(=O)/C=C/c2ccc(OCCCOc3ccc4c(C)cc(=O)oc4c3)cc2)cc1`, the growth was 19.9% (inactive).

As for `C#Cc1nc(/C=C/CCCCCCC(=O)NO)cs1`, the growth was 47.2% (inactive).
